The panel holds about 83,000 compounds, 20% with a hit somewhere; the sample as a whole holds those more often.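 For each line, cells grew in 96-well plates with the test compound present at a single concentration for 48 hours.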 Active and inactive are the calls of the source. How the source made its calls: active means growth percent below 10; inactive means the rest.

Our source for the growth values is PubChem BioAssay (NCI).

The test system of the first test is HCT-116 colon. Nature of the test: NCI-60 one-dose screen, 48 h (100 = growth as untreated, 0 = no growth, -100 = all killed). The conditions noted are these: 10 µM unless noted.
As for `C[C@H]1[C@H]2[C@H]3CC[C@@H]4[C@@]5(C)C/C(=C/c6ccco6)C(=O)C(C)(C)[C@@H]5CC[C@@]4(C)[C@]3(C)CC[C@]23CO[C@]1(C)[C@@H](C(=O)/C=C\c1ccco1)C3`, the growth was 101% (inactive).
Turning to `O=C(CCCCCCN1CC(=O)N2[C@@H](c3ccccc3Cl)c3[nH]c4ccccc4c3C[C@H]2C1=O)NO`, the growth is 34.2% (inactive).
Still for that read-out and setting: under `O=C(Nc1cccc(C(F)(F)F)c1)Nc1cccc(C(F)(F)F)c1` stands -10.8% (active).
Same read-out and setting: under `CC1=C([Se]CC(OC(=O)CC[Se]c2ccccc2)C(=O)NCCCCCC(=O)OCc2ccccc2)C(=O)c2ccccc2C1=O` (stereo unspecified) stands -3.51% (active).
Same read-out and setting: under `CCCCNC(=O)Oc1ccc2c(=O)c3sc4c(=O)c5ccccc5c(=O)c4c3c(=O)c2c1` stands -15.6% (active).
On to `C=C1C(=O)O[C@H]2[C@H]1CC/C(COC(=O)C(=O)c1c[nH]c3ccc(OC)cc13)=C\CC[C@@]1(C)O[C@@H]21`, for which the growth is -97.3% (active).
For the compound `O=c1[nH]nc(-c2ccccc2)c2c(-c3ccccc3)onc12`, the growth is 35.7% (inactive).
In the case of `COc1cc(-c2nn(-c3ccccc3)cc2-c2ccnc(NCCNS(=O)(=O)c3ccc(Cl)cc3)n2)ccc1Cl`, the growth was 14.3% (inactive).
On the same count and under the same terms, under `CCCCn1c(=O)c2c(nc(NCCc3ccc(O)c(O)c3)n2CCC)n(CCCC)c1=O` stands 63.3% (inactive); under `S=C(c1ccc2c(c1)OCO2)N1CCN(c2ccccc2Cl)CC1`, 92.3% (inactive); under `CC1=NOC(=O)/C1=C\c1ccc(O)cc1`, 103% (inactive).
On the same count and under the same terms, under `O=[N+]([O-])c1ccc(N2c3ccncc3Sc3ccncc32)cc1` stands 91.6% (inactive); under `C=CCNc1nc(NN2C(=O)c3cccc4cccc(c34)C2=O)nc(-n2cnc3ccccc32)n1`, 79.8% (inactive); under `Nc1ccc2c(c1)c(N)nn2C(=O)Nc1ccc(Cc2ccccc2)cc1`, 52.5% (inactive).
The same measure, in the same setting: then `COC(=O)c1ccc(CSc2nnc(-c3c(C)nc4ccc(C)cn34)o2)cc1`, with 99.3% (inactive); and `Cc1cc(O)c(C2=NN(c3ccc(S(N)(=O)=O)cc3)C(c3ccccc3Cl)C2)cc1Cl` (stereo unspecified), with -90.4% (active); and `Cc1ccc(Cc2cnc(NC(=O)c3ccc4noc(-c5ccccc5)c4c3)s2)cc1`, with 86.7% (inactive).
On to `Cn1cc(-c2csc(-c3cccc(F)c3)n2)c2cccnc21`, for which the growth was -79.7% [100 µM] (active).
On the same count and under the same terms, then `COc1c(CCC[P+](c2ccccc2)(c2ccccc2)c2ccccc2)cc2c(c1OC)OCO2`, with 5.97% (active); and `Cc1ccc(Nc2nc(N)nc(CSCC(=O)NN)n2)cc1`, with 103% (inactive).
On the same count and under the same terms, under `O=C(N/N=C/c1ccncc1)c1ccc(C(F)(F)F)nc1Nc1cccc(C(F)(F)F)c1` stands 11.1% (inactive).
On the same count and under the same terms, under `COc1cc2c(cc1-c1c(C)noc1C)ncc1nc(C3CCC(F)(F)CC3)n(C3CCC(OC(F)F)CC3)c12` (stereo unspecified) stands 53.9% (inactive).
With `O=c1[nH][n+](-c2ccc(Cl)cc2)no1`, the growth is 84.5% (inactive).
Same read-out and setting: under `O=C(CCc1nnc(CN(c2ccccc2)c2ccccc2)o1)c1nc2ccccc2[nH]1` stands 73.6% (inactive); under `Cc1cccc(Cc2cnc(NC(=O)c3ccc4nnsc4c3)s2)c1`, 87.7% (inactive).
On the same count and under the same terms, then `Cc1ccc(C(=O)COc2cccc(/C=C3\Oc4ccccc4C3=O)c2)cc1`, with 94.2% (inactive).
Regarding `CN(C)CCC=C1c2ccccc2C(C)(C)c2ccccc21`, the growth was 53.1% (inactive).
Regarding `COc1cc(C2CC(c3cc(OC)c(OCCCOc4ccc(-n5c(/C=C/c6ccccc6)nc6ccccc6c5=O)cc4)c(OC)c3)=NO2)cc(OC)c1OC` (stereo unspecified), the growth was 106% (inactive).
On the same count and under the same terms, then `CS(=O)c1cccc(-c2ccc3nc(N)n(-c4ccc(C(F)(F)F)cc4)c(=O)c3c2)c1` (stereo unspecified), with 100% (inactive); and `CC(C)(C)C(CCc1ccc(Cl)cc1)N1CCN(C2CCCCC2)CC1` (stereo unspecified), with 17.5% (inactive).
On the same count and under the same terms, then `CNC(=O)CCN1CCN(CC/C=C2\c3ccccc3Sc3ccc(Cl)cc32)CC1`, with 68.8% (inactive); and `O=c1ssc(Cl)c1-c1ccccc1`, with 93.5% (inactive); and `O=C1CC(N2C(=O)/C(=C/C(Cl)=C\c3ccc([N+](=O)[O-])cc3)SC2=S)C(=O)N1c1ccc(O)cc1` (stereo unspecified), with -31.2% (active).
On the same count and under the same terms, under `COC(=O)CCC1=C(C)C2=NC1=CC1=NC(=CC3=NC(=Cc4[nH]c(/c(=C(/C)O)c4C)=C2)C(C(C)=O)=C3C)C(C)=C1CCC(=O)OC` stands 102% (inactive); under `CC1SC(c2ccc(OCc3ccccc3)cc2)N(NC(=O)C(O)(c2ccccc2)c2ccccc2)C1=O` (stereo unspecified), 39.6% (inactive).
Regarding `N#CC1=C(NC=O)Oc2c(ccc3ccccc23)C1c1ccccc1` (stereo unspecified), the growth was 21.1% (inactive).
Consider `O=C(Cc1ccc(F)c(F)c1)Nc1cc(C2(C(F)(F)F)CC2)nn1Cc1ccccc1`, for which the growth was 6.07% (active).
Still for that read-out and setting: then `CCN(CC)CCN1CC(O)=C(c2nc(-c3ccc(Cl)cc3)cs2)C1=N`, with 1.48% (active).

In the next test the test system is HCC-2998 colon. The description is as above. The conditions noted are these: 10 µM unless noted.
Turning to `C[C@H]1[C@H]2[C@H]3CC[C@@H]4[C@@]5(C)C/C(=C/c6ccco6)C(=O)C(C)(C)[C@@H]5CC[C@@]4(C)[C@]3(C)CC[C@]23CO[C@]1(C)[C@@H](C(=O)/C=C\c1ccco1)C3`, the growth was 108% (inactive).
In the case of `O=C(CCCCCCN1CC(=O)N2[C@@H](c3ccccc3Cl)c3[nH]c4ccccc4c3C[C@H]2C1=O)NO`, the growth is 69.6% (inactive).
The same measure, in the same setting: under `O=C(Nc1cccc(C(F)(F)F)c1)Nc1cccc(C(F)(F)F)c1` stands 11.8% (inactive); under `CC1=C([Se]CC(OC(=O)CC[Se]c2ccccc2)C(=O)NCCCCCC(=O)OCc2ccccc2)C(=O)c2ccccc2C1=O` (stereo unspecified), 72% (inactive); under `CCCCNC(=O)Oc1ccc2c(=O)c3sc4c(=O)c5ccccc5c(=O)c4c3c(=O)c2c1`, -87.1% (active).
Same read-out and setting: then `C=C1C(=O)O[C@H]2[C@H]1CC/C(COC(=O)C(=O)c1c[nH]c3ccc(OC)cc13)=C\CC[C@@]1(C)O[C@@H]21`, with -81.9% (active).
Same read-out and setting: under `O=c1[nH]nc(-c2ccccc2)c2c(-c3ccccc3)onc12` stands 35.1% (inactive).
Turning to `COc1cc(-c2nn(-c3ccccc3)cc2-c2ccnc(NCCNS(=O)(=O)c3ccc(Cl)cc3)n2)ccc1Cl`, the growth is 34.1% (inactive).
On the same count and under the same terms, then `CCCCn1c(=O)c2c(nc(NCCc3ccc(O)c(O)c3)n2CCC)n(CCCC)c1=O`, with 78.8% (inactive); and `S=C(c1ccc2c(c1)OCO2)N1CCN(c2ccccc2Cl)CC1`, with 113% (inactive).
Consider `CC1=NOC(=O)/C1=C\c1ccc(O)cc1`, for which the growth was 109% (inactive).
The same measure, in the same setting: then `O=[N+]([O-])c1ccc(N2c3ccncc3Sc3ccncc32)cc1`, with 110% (inactive); and `C=CCNc1nc(NN2C(=O)c3cccc4cccc(c34)C2=O)nc(-n2cnc3ccccc32)n1`, with 91.8% (inactive); and `Nc1ccc2c(c1)c(N)nn2C(=O)Nc1ccc(Cc2ccccc2)cc1`, with 36.9% (inactive).
`COC(=O)c1ccc(CSc2nnc(-c3c(C)nc4ccc(C)cn34)o2)cc1`: the growth was 87% (inactive).
On the same count and under the same terms, then `Cc1cc(O)c(C2=NN(c3ccc(S(N)(=O)=O)cc3)C(c3ccccc3Cl)C2)cc1Cl` (stereo unspecified), with -39.4% (active); and `Cc1ccc(Cc2cnc(NC(=O)c3ccc4noc(-c5ccccc5)c4c3)s2)cc1`, with 99.7% (inactive); and `Cn1cc(-c2csc(-c3cccc(F)c3)n2)c2cccnc21`, with -84.6% [100 µM] (active).
As for `COc1c(CCC[P+](c2ccccc2)(c2ccccc2)c2ccccc2)cc2c(c1OC)OCO2`, the growth was 24.1% (inactive).
The same measure, in the same setting: under `Cc1ccc(Nc2nc(N)nc(CSCC(=O)NN)n2)cc1` stands 109% (inactive); under `O=C(N/N=C/c1ccncc1)c1ccc(C(F)(F)F)nc1Nc1cccc(C(F)(F)F)c1`, -40.3% (active).
In the case of `COc1cc2c(cc1-c1c(C)noc1C)ncc1nc(C3CCC(F)(F)CC3)n(C3CCC(OC(F)F)CC3)c12` (stereo unspecified), the growth is 52.1% (inactive).
For `O=c1[nH][n+](-c2ccc(Cl)cc2)no1`, the growth was 32.4% (inactive).
The same measure, in the same setting: then `O=C(CCc1nnc(CN(c2ccccc2)c2ccccc2)o1)c1nc2ccccc2[nH]1`, with 90.3% (inactive); and `Cc1cccc(Cc2cnc(NC(=O)c3ccc4nnsc4c3)s2)c1`, with 87.5% (inactive); and `Cc1ccc(C(=O)COc2cccc(/C=C3\Oc4ccccc4C3=O)c2)cc1`, with 108% (inactive).
As to `CN(C)CCC=C1c2ccccc2C(C)(C)c2ccccc21`, the growth is 10.4% (inactive).
The same measure, in the same setting: then `COc1cc(C2CC(c3cc(OC)c(OCCCOc4ccc(-n5c(/C=C/c6ccccc6)nc6ccccc6c5=O)cc4)c(OC)c3)=NO2)cc(OC)c1OC` (stereo unspecified), with 105% (inactive); and `CS(=O)c1cccc(-c2ccc3nc(N)n(-c4ccc(C(F)(F)F)cc4)c(=O)c3c2)c1` (stereo unspecified), with 106% (inactive).
On the same count and under the same terms, then `CC(C)(C)C(CCc1ccc(Cl)cc1)N1CCN(C2CCCCC2)CC1` (stereo unspecified), with 27% (inactive); and `CNC(=O)CCN1CCN(CC/C=C2\c3ccccc3Sc3ccc(Cl)cc32)CC1`, with 83.6% (inactive).
The same measure, in the same setting: then `O=c1ssc(Cl)c1-c1ccccc1`, with 104% (inactive); and `O=C1CC(N2C(=O)/C(=C/C(Cl)=C\c3ccc([N+](=O)[O-])cc3)SC2=S)C(=O)N1c1ccc(O)cc1` (stereo unspecified), with -81.6% (active); and `COC(=O)CCC1=C(C)C2=NC1=CC1=NC(=CC3=NC(=Cc4[nH]c(/c(=C(/C)O)c4C)=C2)C(C(C)=O)=C3C)C(C)=C1CCC(=O)OC`, with 104% (inactive).
As to `CC1SC(c2ccc(OCc3ccccc3)cc2)N(NC(=O)C(O)(c2ccccc2)c2ccccc2)C1=O` (stereo unspecified), the growth was 79.9% (inactive).
The same measure, in the same setting: then `N#CC1=C(NC=O)Oc2c(ccc3ccccc23)C1c1ccccc1` (stereo unspecified), with 63% (inactive); and `O=C(Cc1ccc(F)c(F)c1)Nc1cc(C2(C(F)(F)F)CC2)nn1Cc1ccccc1`, with 17.2% (inactive).
On the same count and under the same terms, then `CCN(CC)CCN1CC(O)=C(c2nc(-c3ccc(Cl)cc3)cs2)C1=N`, with -70.7% (active).
